Data on 103 compounds can be found in ChEMBL document CHEMBL3988442, “University of Dundee, Small-Polar-MMV Screening Library” (2021).

Out of some 48,000 compounds screened, about 13,000 (27%) showed an effect of 50% or more. Some of the results follow.

The test relates to Wolbachia pipientis. Put plainly: Anti-Wolbachia Cell-Based Screen. It counts as functional. Also noted: scale not given: in the data most compounds retested in dose-response had high values. The settings on record: 5 µM.
With `O=C(O)C1(Cc2ccc(Cl)cc2)CCN(c2ncccc2F)CC1`, the “Percent Effect” value is 4.468%. Then `CC1CN(C(=O)Nc2ccc(Cl)c(C(=O)NC3CC3)c2)CC(C)(C)O1` (stereo not drawn), with -20.36%; and `Cc1ccsc1C(=O)Nc1ccc(N2CCC(O)CC2)c(C#N)c1`, with -13.01%; and `CCCNC(=O)c1ccc(NC(=O)c2cccc(OCC)c2)cc1`, with 17.24%.

Turning to `CC(C(N)=O)S(=O)(=O)Cc1cc(Cl)c2c(c1)OCO2` (stereo not drawn), the “Percent Effect” value is reported as -4.736%. Then `CN(Cc1ccc(F)cc1)[C@@H]1CN(S(C)(=O)=O)C[C@H]1O`, with 89.96%; and `CC(C)c1cccc(-n2cc(O)c(C(=O)NCCCn3cccn3)n2)c1`, with -4.081%. Then `Cn1ccnc1C1(O)CCCN(Cc2ccncc2)CC1` (stereo not drawn), with 94.34%.

On to `Cc1ccc(CN2CCCC(c3nn(C)c4nccnc34)C2)s1` (stereo not drawn), for which the “Percent Effect” value is given as 125.3%. For `Cc1ccc(OCc2nnc(SCC3CCCN(C)C3)o2)cc1` (stereo not drawn), the “Percent Effect” value was found to be 8.956%. In the case of `Clc1ccc(C2(NCc3noc(C4CC4)n3)CCC2)cc1` it was 3.298%. Then `CC(C)(C)NC[C@@H]1CCC[C@@H]2CN(Cc3csnn3)C[C@@H]21.O=C(O)C(F)(F)F.O=C(O)C(F)(F)F`, with 1.989%. In the case of `Cl.Cn1nc(C2CCCN(Cc3ccc(F)cc3)C2)c2nccnc21` (stereo not drawn) it was 103.8%. In the case of `C=C(C)CN(CC)C(=O)c1cc(F)ccc1N1CCN(C)CC1`, the “Percent Effect” value is listed as 106.7%. In the case of `Cc1nc2ccccc2nc1CN(C)C1CCCN(c2cccnn2)C1` (stereo not drawn) it was 3.642%; in that of `Cc1nn(C)c2nc(N3CCN(Cc4nccn4C)CC3)sc12`, 103.8%.

`O=C1CC(c2ccc(C(=O)O)cc2)c2ncn(-c3cccc(Cl)c3)c2N1` (stereo not drawn): the “Percent Effect” value was -0.6524%. In the case of `CNC(=O)c1cc2c(nc1N(C)C)CCN(C)CC2.O=C(O)C(F)(F)F.O=C(O)C(F)(F)F` it was 0.7225%; in that of `CC(C)c1nn(C)c(N(C)C)c1CNC1CCN(CC2CC2)CC1`, -26.39%. As for `N#Cc1cccc(C(=O)N2CC(c3nc(-c4ccc[nH]c4=O)no3)C2)c1`, the “Percent Effect” value was 9.318%. In the case of `COc1cccc([C@@H]2CN(C3CSCCSC3)C[C@H]2C(=O)O)c1` it was -1.681%; in that of `CC1c2ncc(Cn3cncn3)n2CCN1C(=O)c1ccsc1` (stereo not drawn), 106%. Then `CN(C)C(=O)N1CCN(C(=O)CCc2ccccc2)[C@H]2CS(=O)(=O)C[C@H]21`, with -4.375%; and `O=C(CS(=O)(=O)Cc1cc(Cl)c2c(c1)OCO2)N1CCCC1`, with 112.9%; and `CC(C)[C@H]1CN(C2Cc3ccccc3C2)C[C@@H]1NS(C)(=O)=O`, with 7.531%. Turning to `Cc1cc(-n2cncn2)ccc1C(=O)N(C)CC(F)(F)C(F)(F)F`, the “Percent Effect” value is on record as -10.14%. Then `CN1C[C@@H](NC(=O)c2cc(F)cc(F)c2)C[C@H]1C(=O)NCc1ncc[nH]1`, with 4.795%; and `CSCC(C)NCc1ccc2[nH]c(C)c(C)c2c1` (stereo not drawn), with 7.257%; and `O=C1NCc2ccccc2CC12CCN(Cc1c(F)cccc1Cl)C2` (stereo not drawn), with 159.3%. In the case of `Cc1cccc(CN2CC[C@H]3OCC[C@@]3(C(=O)N3CCOCC3)C2)n1` it was 83.3%; in that of `Cc1nn(CCC#N)c(C)c1CCC(=O)N(C)C.Cl`, 11.54%. In the case of `COCC1(CNc2cc(C(C)C)nc(N)n2)CC1` it was 12.37%; in that of `NC(=O)c1ccc(C(=O)N2CCCCC2Cn2cccn2)s1` (stereo not drawn), 92.92%.

With `O=C1CC(c2ccc(F)cc2)c2cnn(C3CCCC3)c2N1` (stereo not drawn), the “Percent Effect” value is recorded as -2.721%.

Turning to `O=C(NC1CC2(CCN(CCO)CC2)c2ccccc21)c1ccno1.O=C(O)C(F)(F)F` (stereo not drawn), the “Percent Effect” value is -3.484%.

For the compound `CS(=O)(=O)CCCN1CCSCC1c1ccc(Cl)cc1` (stereo not drawn), the “Percent Effect” value was -3.255%. As for `CN1CCN(C(=O)c2cc[nH]c(=O)c2)Cc2ccccc21`, the “Percent Effect” value is 113.6%. In the case of `CC(NCc1ccncc1)c1cc2c(cc1Br)OCCO2` (stereo not drawn) it was -11.71%; in that of `CCCOc1cc(Cl)c(CN2CCNC(C(=O)NC3CC3)C2)cc1OC` (stereo not drawn), -0.8522%. With `CC1CCN(CC(O)Cn2cnc3ccc(Cl)cc3c2=O)CC1` (stereo not drawn), the “Percent Effect” value is recorded as -0.72%. Then `CC(C)c1cc(C(=O)N2CCN(Cc3ccco3)CC2)n[nH]1`, with 11.56%. In the case of `CCn1c(Cn2ccnc2)nnc1C1CCN(Cc2ccc(C)o2)CC1` it was -1.566%; in that of `CN(Cc1ccncn1)C(=O)CCc1[nH]nc2c1CCCC2`, 105.8%. Then `Cc1ccccc1CN1C[C@@H](CN(C)CCO)[C@@H](CO)C1`, with 4.643%.

In the case of `CN(C)C1CC2(CCN(C(=O)c3csnn3)CC2)c2ccccc21.O=C(O)C(F)(F)F` (stereo not drawn), the “Percent Effect” value is -2.029%.

Consider `CS(=O)(=O)Nc1ccc(-n2c(CCCO)nc3ccccc32)cn1`, for which the “Percent Effect” value is given as -0.6251%. Then `COc1cccc2cc(CNCc3ccc(N4CCCC4)nc3)oc12`, with 106.9%; and `CC(=O)NCCC(=O)NC1(c2ccc(Cl)c(Cl)c2)CC1`, with 3.477%. In the case of `c1cncc(OCCNC2Cc3ccccc3C2)c1`, the “Percent Effect” value is given as 2.244%. In the case of `COc1cc(S(=O)(=O)N2CCCc3ccccc32)cc(C(=O)O)c1OC` it was 4.14%; in that of `COc1cc(C(=O)NS(=O)(=O)c2cccc(C#N)c2)cc(OC)c1C`, 111.6%; in that of `O=C(c1cccc(=O)[nH]1)N(Cc1ccsc1)CC1CCCO1` (stereo not drawn), -26.62%. Consider `CC(C)c1cc(N[C@@H](CO)C(N)=O)n2nccc2n1`, for which the “Percent Effect” value is on record as 27.01%. Then `O=C(Cc1ccsc1)N1Cc2nc(CN3CCCCC3)oc2C1.O=C(O)C(F)(F)F`, with 93.12%; and `CC(C)c1noc(CN2CCC3(CCCO3)CCC2=O)n1` (stereo not drawn), with -7.858%.

`CC(=O)NCc1nnc2n1CCN(c1nc(C)nc3sccc13)CC2`: the “Percent Effect” value is on record as -5.354%. Then `Cc1ccc(CN2C[C@@H](C(=O)O)[C@H](c3cccnc3)C2)s1`, with -1.112%.

Turning to `CNC(=O)Cc1noc(Cc2cccc(Cl)c2)n1`, the “Percent Effect” value came out at 10.38%.

Consider `Cc1ncc2c(n1)CN(Cc1nc(-c3ccco3)oc1C)CC2`, for which the “Percent Effect” value was found to be 105%.

For the compound `CC1CCN(CCCNS(=O)(=O)c2cccc(F)c2)CC1.Cl`, the “Percent Effect” value is on record as 5.28%.

Consider `Cc1cc(N2CCC3(CCCN(CCO)C3=O)C2)nc2ccccc12` (stereo not drawn), for which the “Percent Effect” value was found to be 93.99%. In the case of `Cc1cc(NC(=O)CN(c2ccccc2)C(C)C)on1` it was -6.846%.

With `CSCC(=O)N1C[C@H]2CC[C@@H]1CN(Cc1ccccc1)C2`, the “Percent Effect” value is reported as -24.58%.

With `NC(=O)Nc1cccc(C(=O)N(Cc2ccncc2)C2CC2)c1`, the “Percent Effect” value worked out at 8.655%. In the case of `CCOC(=O)C1CCN(C(=O)CN2CCCC2c2cc(C)no2)CC1` (stereo not drawn) it was -7.861%.

As to `COCCCN1CC2(CCN(Cc3ncc[nH]3)CC2)CC1=O`, the “Percent Effect” value is given as 10.5%. Then `COc1ccccc1CN(C)C(=O)c1cc(CN2CCC(O)CC2)on1`, with -15.1%; and `Cc1csc(CNC(=O)NCC(O)c2ccc(F)cc2)n1` (stereo not drawn), with 8.268%.

As to `Cn1cnnc1S(=O)(=O)C1CCN(C(=O)c2ccco2)CC1`, the “Percent Effect” value was 9.772%.

As to `CC(C)c1ccc(CNC(C)c2ccc(S(=O)(=O)N(C)C)cc2)cc1` (stereo not drawn), the “Percent Effect” value is on record as 1.332%.

For the compound `Cc1cccc(COC[C@]23COC[C@H]2CN(C(=O)c2ccsc2)C3)n1`, the “Percent Effect” value was determined as 4.122%.

For `Nc1nc(C2CCN(C(=O)c3cnco3)CC2)cs1`, the “Percent Effect” value is recorded as 114.6%. On to `Cc1nc(S(=O)(=O)NCCC(=O)NCc2ccsc2)cn1C`, for which the “Percent Effect” value is listed as -10.44%.

In the case of `CSC1=Nc2c(cnn2-c2ccc(C)cc2)C2=NCCCN12`, the “Percent Effect” value is recorded as 111.5%. Then `CC1CCN(c2cc(NC(=O)C3CC3)ncn2)CC1`, with 10.56%; and `Cc1ccc(NC2CCN(C(=O)COC3CCCCC3)CC2)nn1`, with 112.2%; and `O=C(CC1CC2(CCNCC2)c2ccccc21)NCC1CC1` (stereo not drawn), with 105%.

For the compound `Cc1occc(=O)c1OCc1noc(C(=O)NC(C)C)n1`, the “Percent Effect” value was determined as 81.24%. Then `CC(C)CN1CCC(NC(=O)NCCC(=O)NCc2ccccc2)CC1`, with -0.3399%; and `Cc1nn(C)cc1C(=O)N1CCCC(c2nccn2Cc2cscn2)C1` (stereo not drawn), with 27.14%; and `Cc1cc(CN(C)C(=O)c2cccc(CCC(C)(C)O)c2)no1`, with 3.557%.

For the compound `Cc1cc2n(n1)CC(CNC1CCN(Cc3ccccn3)CC1)CN2` (stereo not drawn), the “Percent Effect” value is 3.925%.

As for `O[C@@H]1CN(c2cnc3ccccc3n2)CC[C@H]1c1ccc2c(c1)OCO2`, the “Percent Effect” value is listed as 98.83%. In the case of `Cn1cc(CN2CCN(Cc3nccn3C)CC2)cn1` it was -17.17%; in that of `CC(C)c1nnc2n1CCN(C(C)c1nnc(-c3cccs3)o1)C2` (stereo not drawn), -12.3%; in that of `Cn1nc(C(=O)NC2CC2)cc1NC(=O)C1CC1`, -11.77%. Then `CCc1nc(C)c([C@H]2CN(C)C[C@@H]2C(=O)Nc2ccc(OC)nc2)[nH]1`, with 6.695%; and `O=C(CSC1=NS(=O)(=O)c2cc(F)ccc2N1)c1ccc(Cl)cc1`, with 4.147%. Regarding `CS(=O)(=O)N1CCCC(C(=O)N2CCOc3ccccc32)C1` (stereo not drawn), the “Percent Effect” value amounted to -6.293%. Consider `Cc1cc(C)n(CC2CN(Cc3nc4ccccc4s3)CCO2)n1` (stereo not drawn), for which the “Percent Effect” value worked out at 100.5%. In the case of `CC[C@@]1(O)CCN(C(=O)c2ccoc2)C[C@H]1O` it was -13.59%. Then `CCn1cc(CN2C[C@H]3CC[C@@H]2CN(C(=O)C2CCC2)C3)cn1`, with 1.465%.

Turning to `Cc1ccc(CN2CCOC(C)(c3cnn(C)c3)C2)cc1` (stereo not drawn), the “Percent Effect” value is -10.42%. Then `CN(C)S(=O)(=O)N1CCC(C(O)c2ccc(Cl)cc2)CC1` (stereo not drawn), with -7.887%; and `OC(COCc1ccccc1F)CN1CCc2c(ncn2C2CC2)C1` (stereo not drawn), with -3.372%; and `CN(Cc1cccnc1)C1CC2(CCN(c3ncccn3)CC2)C1.O=C(O)C(F)(F)F.O=C(O)C(F)(F)F`, with 96.99%.

Turning to `CN1CCC(N2CC[C@H](c3nc4ccc(C(F)(F)F)cc4[nH]3)C2)CC1`, the “Percent Effect” value is -1.878%. In the case of `Cc1noc(C)c1S(=O)(=O)N(CC(N)=O)CC(C)C` it was 2.709%.

For `COc1cc(C(C)=O)ccc1OC12CCCN(CC1)C2` (stereo not drawn), the “Percent Effect” value is listed as 108.8%. In the case of `O=c1[nH]c(NC2CCCC2)nc2nccc(-c3ccsc3)c12` it was -12.83%; in that of `CNC(=O)CN(C)C(=O)c1ccc(-c2nc(C)cs2)cc1`, 115.5%; in that of `CCNC(=O)N(Cc1ccoc1)C1CCCCC1`, -0.3193%. In the case of `OCC1CCCCN1Cc1cc(O)c2cccc(F)c2n1` (stereo not drawn) it was -10.07%.
